# Values joined by “and” are separate entries in the source; they are usually repeats but may differ in a detail not shown here. Equal values may be shown once. This is part of a sample that, as a whole, favours compounds with a hit. Of some 83,000 tested, about 20% had one in any assay.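 Cells were grown in 96-well plates and exposed to the test compound at a single concentration for 48 hours; results are reported as percent growth, with values below 10 considered active.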 Active and inactive are the calls of the source.
# System: MDA-MB-468 breast
# Assay: NCI-60 one-dose screen, 48 h (100 = growth as untreated, 0 = no growth, -100 = all killed)
# Details: 10 µM unless noted
row,SMILES,growth
1,CCOC(=O)c1cnc2ccc(OC)cc2c1Nc1cccc(S(=O)(=O)NC)c1,113% (inactive)
2,CCN(CC)CCCC(C)NC(=S)N/N=C(\C)c1ccccn1 (centres undefined),-7.86% (active)
3,O=C(O)CCC(=O)c1ccc(C2CCCCCC2)cc1,105% (inactive)
4,COc1cc(-c2nn(-c3ccc(NC(=O)Nc4cc(C(F)(F)F)cc(C(F)(F)F)c4)cc3)cc2-c2ccncc2)ccc1Cl,-15.2% (active)
5,Nc1c2ccccc2nc2ccccc12,-45.4% (active) and 2.95% (active) and 23% (inactive)
6,COC(=O)CCCCCCCCC(C)c1ccc(C(C)=O)cc1 (centres undefined),110% (inactive)
7,O=c1cc(-c2ccccc2)[nH]c2c1CCCC2,39.9% (inactive)
8,COc1ccc(-c2nn(-c3ccc(NC(=O)Nc4ccc(Cl)c(Cl)c4)cc3)cc2-c2ccncc2)cc1Cl,-33.2% (active)
9,NC(=S)N1N=C(c2ccccc2)CC1c1cn(-c2ccccc2)nc1-c1ccc(OCc2ccccc2)cc1 (centres undefined),102% (inactive)
10,Cc1cc(C)c(C#N)c(SCC(=O)c2sc3c(C#N)c(C)cc(C)[n+]3c2[O-])n1,4.32% (active)
11,O=C1/C(=C\c2cccn2Cc2ccc(F)cc2)c2ccccc2N1c1c(Cl)cccc1Cl,9.21% (active)
12,CC(=O)Oc1ccccc1C(=O)N(Cc1ccc2c(Cl)cc(Cl)c(O)c2n1)c1ccccc1,40.9% (inactive)
13,N#CN1CC[C@H](C(=O)Nc2cc3cc(C(N)=O)ccc3cn2)C1,-46.2% (active)
14,CNC(=O)c1cc(Oc2ccc(NC(=O)Nc3ccc(Cl)c(OC4CCCCC4)c3)c(F)c2)ccn1,15.5% (inactive)
